Data on 19 compounds can be found in PubChem BioAssay.

Test [1] is described as follows: viability loss with induced miR-34 in A549 – imaging, A549 dox-inducible miR-34, nuclei and caspase counts, primary screen (AID 1347080). Further: test concentration not given here. The following applies: A549 miR-34 inducible, Hoechst nuclei count, 48 h.
Test [2] in a line: MELAS cybrid and Rieske KO viability enhancers – cell-based, MELAS cybrids, Rieske KO mouse fibroblasts, CellTiter-Glo, primary screen (AID 1508586;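 active means mean z-score across replicates of 1.96 or higher in either the MELAS or the Rieske mutant cell line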;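 further: test concentration not given here; z relative to plate mean and SD of compound and empty wells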). The following applies: low glucose. (In ATP-based viability assays light output follows the ATP content of the culture.)
Test [3] is described as follows: galactose survival enhancers in mitochondrial complex I cybrids – cell-based, galactose medium, ATP luminescence, primary screen (AID 1645843;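 active means z-score of at least 1.8 in each of two replicates, scored against plate mean and spread of sample wells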;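 further: positive z means more ATP and so rescue of galactose-driven cybrid death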). The following applies: complex I mutant cybrid cells, 72 h, stronger effect = higher value.
Where [4] appears, read: stronger effect = lower value, cell number ratio, induced over uninduced.
The mark [5] stands for this setting: measured here: relative caspase fold change +Dox/-Dox.
The mark [6] stands for this setting: measured here: total cells with miR-34 induction, stronger effect = lower value.
[7] abbreviates: measured here: total cells without miR-34 induction.
Setting [8] is: MELAS cybrid survival, CellTiter-Glo 48 h, stronger effect = higher value.
[9] abbreviates: Rieske KO mouse fibroblast survival, CellTiter-Glo 72 h.

Calls of active or inactive are those of the source.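 How the source made its calls, unless noted: active means compounds whose cell count with miR-34 switched on is under 0.7 times the count with it off; inactive means the rest.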

Regarding `Cn1c(=O)c2c(nc(N3CCNCC3)n2Cc2ccccc2)n(C)c1=O`, the fold change is 0.839 (inactive) in test [1] (setting [4]) and 0.525 in test [1] (setting [5]). The cell count in test [1] (setting [6]) was determined as 7900; in test [1] (setting [7]), 9410. In addition, the z-score in test [2] (setting [8]) is -1.69 (inactive); in test [2] (setting [9]), -0.314; in test [3] it was 0.525 (inactive).
`CC(O)c1cn(C2CCN(c3ncnc4nc[nH]c34)CC2)nn1` (stereo not drawn): the results for the fold change in test [1] (setting [4]) and in test [1] (setting [5]) were 0.902 (inactive) and 1.71, respectively. For the same compound, the cell count in test [1] (setting [6]) came out at 9250; in test [1] (setting [7]), 10300. In addition, the results for the z-score in test [2] (setting [8]), in test [2] (setting [9]) and in test [3] were 0.294 (inactive), -0.198 and -0.55 (inactive), respectively.
`COC(=O)CN1CCN(c2ncnc3sccc23)C(C)C1=O` (stereo not drawn): the fold change is 0.854 (inactive) in test [1] (setting [4]) and 1.54 in test [1] (setting [5]). Also, the results for the cell count in test [1] (setting [6]) and in test [1] (setting [7]) were 7880 and 9220, respectively. The z-score in test [2] (setting [8]) is 0.221 (inactive); in test [2] (setting [9]), 0.142; in test [3] it was -0.055 (inactive).
With `O=C(O)c1ccc(-c2ccc(F)cc2)cc1`, the fold change is 0.935 (inactive) in test [1] (setting [4]) and 1.32 in test [1] (setting [5]). Further, the cell count in test [1] (setting [6]) is 7840; in test [1] (setting [7]), 8390. Moreover, the z-score was -0.835 (inactive) in test [2] (setting [8]), -0.109 in test [2] (setting [9]) and 0.26 (inactive) in test [3].
For `O=c1ccn2c(n1)OC1C(O)C(CO)OC12` (stereo not drawn), the fold change is 0.869 (inactive) in test [1] (setting [4]) and 0.596 in test [1] (setting [5]). The cell count was 8620 in test [1] (setting [6]) and 9930 in test [1] (setting [7]). In addition, the z-score in test [2] (setting [8]) was 0.627 (inactive); in test [2] (setting [9]) it was -0.112; in test [3], 0.87 (inactive).
For the compound `Fc1ccccc1-c1cc(NCc2ccncc2)n2nccc2n1`, the fold change was 1.06 (inactive) in test [1] (setting [4]) and 0.296 in test [1] (setting [5]). For the same compound, the cell count in test [1] (setting [6]) came to 4240; in test [1] (setting [7]), 4020. Further, the values for the z-score in test [2] (setting [8]), in test [2] (setting [9]) and in test [3] were -1.56 (inactive), -0.13 and 0.425 (inactive), respectively.
Consider `NNC(=O)c1ccc(-c2ccccc2Cl)o1`, for which the fold change in test [1] (setting [4]) is 0.826 (inactive); in test [1] (setting [5]) it was 0.386. The cell count in test [1] (setting [6]) came to 7740; in test [1] (setting [7]) it was 9360. The figures for the z-score in test [2] (setting [8]), in test [2] (setting [9]) and in test [3] were 0.702 (inactive), -0.293 and 0.765 (inactive), respectively.
For the compound `Cc1cc(C)n(CCCNc2ncc(C)c(-c3cnn(C)c3)n2)n1`, the fold change in test [1] (setting [4]) is 0.893 (inactive); in test [1] (setting [5]), 1.21. In addition, the values for the cell count in test [1] (setting [6]) and in test [1] (setting [7]) were 8360 and 9370, respectively. Further, the z-score was -0.406 (inactive) in test [2] (setting [8]), 0.144 in test [2] (setting [9]) and -0.54 (inactive) in test [3].
As to `Cc1nn(C)c(C)c1-c1ccnc(NCCOCCO)n1`, the fold change in test [1] (setting [4]) was 0.905 (inactive); in test [1] (setting [5]) it was 1.28. Besides, the cell count in test [1] (setting [6]) stood at 8320; in test [1] (setting [7]), 9200. In addition, the results for the z-score in test [2] (setting [8]), in test [2] (setting [9]) and in test [3] were 0.0151 (inactive), -0.129 and -0.555 (inactive), respectively.
For `c1cc(CN2CCN3CCCC3C2)n(-c2nccs2)c1` (stereo not drawn), the fold change in test [1] (setting [4]) is 0.908 (inactive); in test [1] (setting [5]), 1.4. The cell count came to 8290 in test [1] (setting [6]) and 9130 in test [1] (setting [7]). Further, the figures for the z-score in test [2] (setting [8]), in test [2] (setting [9]) and in test [3] were 0.256 (inactive), -0.144 and -0.595 (inactive), respectively.
With `O=C(O)c1ccc(-c2ccccc2[N+](=O)[O-])o1`, the fold change in test [1] (setting [4]) is 0.891 (inactive); in test [1] (setting [5]), 0.452. In addition, the results for the cell count in test [1] (setting [6]) and in test [1] (setting [7]) were 8650 and 9710, respectively. In addition, the z-score in test [2] (setting [8]) is -0.508 (inactive); in test [2] (setting [9]), -0.463; in test [3] it was 0.32 (inactive).
Take `FC(F)Oc1ccc(-c2nc3c(cnn3Cc3cccs3)[nH]2)cc1`: the fold change was 0.844 (inactive) in test [1] (setting [4]) and 1.61 in test [1] (setting [5]). In addition, the cell count came to 6520 in test [1] (setting [6]) and 7720 in test [1] (setting [7]). In addition, the z-score in test [2] (setting [8]) is -0.426; in test [2] (setting [9]), 2.02; in test [3] it was 1.1 (inactive).
As for `CN=C(NC)NCc1ccccc1`, the figures for the fold change in test [1] (setting [4]) and in test [1] (setting [5]) were 0.917 (inactive) and 0.571, respectively. The cell count in test [1] (setting [6]) was 9010; in test [1] (setting [7]) it was 9830. The z-score in test [2] (setting [8]) is 0.186 (inactive); in test [2] (setting [9]), -0.223; in test [3], 0.38 (inactive).
Take `Cc1ccc2c(C(=O)N(C)C(C)C)cc(-c3cnc(C(C)C)nc3)nc2c1`: the fold change in test [1] (setting [4]) was 0.942 (inactive); in test [1] (setting [5]) it was 1.5. Moreover, the values for the cell count in test [1] (setting [6]) and in test [1] (setting [7]) were 7480 and 7940, respectively. Further, the z-score was 0.549 (inactive) in test [2] (setting [8]), 0.778 in test [2] (setting [9]) and -0.485 (inactive) in test [3].
`CC(=O)C=Cc1cn(C)c2ccccc12`: the results for the fold change in test [1] (setting [4]) and in test [1] (setting [5]) were 0.824 (inactive) and 0.579, respectively. Also, the cell count in test [1] (setting [6]) stood at 7690; in test [1] (setting [7]), 9340. In addition, the figures for the z-score in test [2] (setting [8]), in test [2] (setting [9]) and in test [3] were 1.15 (inactive), 0.123 and 0.49 (inactive), respectively.
Regarding `COc1ccccc1-c1noc(Cc2ccc3c(c2)OCO3)n1`, the fold change is 0.864 (inactive) in test [1] (setting [4]) and 2.45 in test [1] (setting [5]). For the same compound, the cell count in test [1] (setting [6]) is 7680; in test [1] (setting [7]), 8890. The z-score was 0.0213 (inactive) in test [2] (setting [8]), 1.35 in test [2] (setting [9]) and 1.62 (inactive) in test [3].
On to `CCOc1ccc(C=C2NCCc3cc(OCC)c(OCC)cc32)cc1OCC`, for which the fold change was 0.846 (inactive) in test [1] (setting [4]) and 0.801 in test [1] (setting [5]). For the same compound, the results for the cell count in test [1] (setting [6]) and in test [1] (setting [7]) were 4950 and 5850, respectively. Moreover, the z-score was -1.41 (inactive) in test [2] (setting [8]), -0.0245 in test [2] (setting [9]) and -2.65 (inactive) in test [3].
Consider `CCn1nccc1NC(=O)Cn1cc(-c2ccc(C(=O)N3CCCC3)cn2)cn1`, for which the fold change is 0.832 (inactive) in test [1] (setting [4]) and 1.64 in test [1] (setting [5]). Moreover, the cell count is 7850 in test [1] (setting [6]) and 9430 in test [1] (setting [7]). For the same compound, the z-score in test [2] (setting [8]) was 0.812 (inactive); in test [2] (setting [9]), -0.539; in test [3], -0.57 (inactive).
As to `CN(C)C(=O)c1cc(-c2cnc(-c3ccccn3)nc2)nc2cc(F)ccc12`, the fold change was 0.875 (inactive) in test [1] (setting [4]) and 1.98 in test [1] (setting [5]). Also, the cell count turned out to be 8570 in test [1] (setting [6]) and 9790 in test [1] (setting [7]). The z-score is -0.444 (inactive) in test [2] (setting [8]), -0.334 in test [2] (setting [9]) and -0.41 (inactive) in test [3].
